Screening results deposited in PubChem BioAssay by several laboratories.
BoNT F protease = BoNT F light chain protease inhibition | Multiplex microsphere protease cleavage assay, flow cytometry | inhibition, % at 10 µM | 360,000 tested, 0.22% active | AID 588497; in the data active = inhibition above about 35%, passing the limit was not always enough
BoNT A protease = blocks Botulinum neurotoxin A light chain protease; 360,000 tested, 0.17% active; inhibition, % at 10 µM; multiplex microsphere protease substrate cleavage, flow cytometry; AID 588499
TcdB GH inh = blocks C. difficile toxin B glycohydrolase activity; P18177; TcdB glycohydrolase enzymatic assay, plate reader; inhibition, % at 9.99 µM; 350,000 tested, 0.24% active; AID 652162; in the data active = inhibition above about 10%
Target sequence (P18177 whole entry, looked up): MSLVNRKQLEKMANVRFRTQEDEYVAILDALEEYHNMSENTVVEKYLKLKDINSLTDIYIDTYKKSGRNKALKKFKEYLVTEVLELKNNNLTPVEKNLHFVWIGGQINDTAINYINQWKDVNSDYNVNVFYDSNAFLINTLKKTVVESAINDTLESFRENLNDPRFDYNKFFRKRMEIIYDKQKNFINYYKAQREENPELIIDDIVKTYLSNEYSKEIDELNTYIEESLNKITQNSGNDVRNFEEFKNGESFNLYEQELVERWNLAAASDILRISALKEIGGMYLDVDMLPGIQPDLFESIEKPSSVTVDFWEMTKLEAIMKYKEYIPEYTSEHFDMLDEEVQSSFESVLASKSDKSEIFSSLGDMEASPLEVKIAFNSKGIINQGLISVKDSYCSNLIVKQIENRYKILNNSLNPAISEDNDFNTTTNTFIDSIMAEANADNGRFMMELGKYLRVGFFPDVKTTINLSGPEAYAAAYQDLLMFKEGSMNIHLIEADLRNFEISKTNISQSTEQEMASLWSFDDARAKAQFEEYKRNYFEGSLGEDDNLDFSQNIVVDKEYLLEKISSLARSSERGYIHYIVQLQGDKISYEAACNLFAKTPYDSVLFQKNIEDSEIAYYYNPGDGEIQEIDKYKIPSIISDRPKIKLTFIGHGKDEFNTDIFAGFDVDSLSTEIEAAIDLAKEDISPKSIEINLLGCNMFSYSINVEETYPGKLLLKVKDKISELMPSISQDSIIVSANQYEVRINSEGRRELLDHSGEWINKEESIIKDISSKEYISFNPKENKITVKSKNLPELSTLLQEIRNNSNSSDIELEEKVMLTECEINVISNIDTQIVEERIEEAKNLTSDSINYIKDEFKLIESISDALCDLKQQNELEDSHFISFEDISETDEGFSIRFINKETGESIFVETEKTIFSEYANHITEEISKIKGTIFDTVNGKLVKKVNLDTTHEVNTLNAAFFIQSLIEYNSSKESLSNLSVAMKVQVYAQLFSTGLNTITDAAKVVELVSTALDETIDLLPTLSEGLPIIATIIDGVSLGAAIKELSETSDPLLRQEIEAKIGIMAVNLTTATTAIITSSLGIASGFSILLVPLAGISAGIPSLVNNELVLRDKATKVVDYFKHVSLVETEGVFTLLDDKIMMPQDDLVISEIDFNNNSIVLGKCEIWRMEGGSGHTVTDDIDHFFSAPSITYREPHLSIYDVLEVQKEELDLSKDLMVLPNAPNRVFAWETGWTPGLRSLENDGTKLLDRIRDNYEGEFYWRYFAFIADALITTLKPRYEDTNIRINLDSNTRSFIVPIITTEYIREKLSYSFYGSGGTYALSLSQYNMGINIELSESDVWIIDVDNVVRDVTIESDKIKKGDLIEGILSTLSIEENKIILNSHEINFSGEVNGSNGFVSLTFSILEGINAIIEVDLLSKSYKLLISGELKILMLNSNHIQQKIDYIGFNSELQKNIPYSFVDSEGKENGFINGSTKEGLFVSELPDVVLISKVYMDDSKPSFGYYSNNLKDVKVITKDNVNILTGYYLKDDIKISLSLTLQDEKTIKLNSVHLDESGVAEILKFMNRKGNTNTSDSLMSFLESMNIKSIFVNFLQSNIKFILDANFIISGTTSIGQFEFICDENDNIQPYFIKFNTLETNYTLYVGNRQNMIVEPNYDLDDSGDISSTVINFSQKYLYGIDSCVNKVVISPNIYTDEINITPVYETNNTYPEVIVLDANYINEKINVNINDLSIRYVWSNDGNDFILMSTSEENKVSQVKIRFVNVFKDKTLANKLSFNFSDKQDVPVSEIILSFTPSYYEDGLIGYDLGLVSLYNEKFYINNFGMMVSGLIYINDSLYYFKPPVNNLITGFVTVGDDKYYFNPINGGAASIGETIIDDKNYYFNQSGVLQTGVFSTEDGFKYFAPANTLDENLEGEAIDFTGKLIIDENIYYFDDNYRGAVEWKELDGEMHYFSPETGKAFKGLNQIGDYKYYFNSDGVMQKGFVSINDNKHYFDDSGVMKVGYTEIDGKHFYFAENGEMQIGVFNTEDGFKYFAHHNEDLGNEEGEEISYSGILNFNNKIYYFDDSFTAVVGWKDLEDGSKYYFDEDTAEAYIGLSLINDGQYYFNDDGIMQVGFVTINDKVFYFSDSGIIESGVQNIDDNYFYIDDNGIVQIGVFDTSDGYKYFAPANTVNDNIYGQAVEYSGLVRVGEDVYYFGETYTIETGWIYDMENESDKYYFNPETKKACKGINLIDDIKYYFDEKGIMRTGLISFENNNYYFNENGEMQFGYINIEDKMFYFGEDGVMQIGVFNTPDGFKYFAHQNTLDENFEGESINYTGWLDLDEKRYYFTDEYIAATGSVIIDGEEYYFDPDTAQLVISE
Bead autofluor = flagged as autofluorescent in microsphere protease counterscreen | compound autofluorescence counterscreen, microsphere flow cytometry; stronger effect = higher value | fluorescence intensity (no concentration beside the values) | 360,000 tested, 3.1% active; in the data active = fluorescence intensity above about 16000
Anthrax LF inh2 = anthrax lethal factor protease inhibition; multiplex microsphere protease cleavage assay, LF; inhibition, % at 10 µM; 360,000 tested, 0.12% active; AID 588501
A number is an active result; ! = repeats disagree. This excerpt belongs to a sample that is enriched for hits. Cut-off read from the data, not from the text of the source, unless noted: active = inhibition above about 30%; inconclusive = no clear call, values can overlap the other calls; inactive = below that.

Cc1ccccc1NC(=O)C1CCC(C)(C(=O)O)C1(C)C (stereo unspecified) was read as BoNT F protease inactive, BoNT A protease inactive, Bead autofluor inactive and Anthrax LF inh2 inactive.
For Cn1c(/C(C#N)=C(\O)c2ccc(S(=O)(=O)N3CCCCC3)cc2)nc2ccccc21 the results were BoNT F protease inactive, BoNT A protease inactive, TcdB GH inh inactive, Bead autofluor 23146 and Anthrax LF inh2 inactive.
`COc1ccc(NC(=O)CSc2nnc(Cc3cccn3C)n2CCc2ccccc2)c(OC)c1` gave BoNT F protease inactive, BoNT A protease inactive, TcdB GH inh inactive, Bead autofluor inactive and Anthrax LF inh2 inactive.
`N/C(=N\OC(=O)CCC1CCCCC1)c1cccnc1` gave BoNT F protease inactive, BoNT A protease inactive, Bead autofluor 21493 and Anthrax LF inh2 inactive.
Screening CCOc1ccc(-c2nn(-c3ccccc3)cc2/C=C2\SC(=S)N(C3CCS(=O)(=O)C3)C2=O)cc1 (stereo unspecified) returned BoNT F protease 43, BoNT A protease 36, Bead autofluor inactive and Anthrax LF inh2 inactive.
Screening CC(=O)NS(=O)(=O)c1ccc(NC(=O)NC2CCCCC2)cc1 returned BoNT F protease inactive, BoNT A protease inactive, Bead autofluor 23046 and Anthrax LF inh2 inactive.
O=S(=O)(NC[C@@H]1CC[C@@H]2[C@@H](CN2Cc2cccc(-c3ccccn3)c2)O1)c1ccccc1 was read as TcdB GH inh inactive.
CCOCCCn1c(=N)c(C(=O)NCCN2CCOCC2)cc2c(=O)n3cccc(C)c3nc21 was read as BoNT F protease inactive, BoNT A protease inactive, Bead autofluor 22990 and Anthrax LF inh2 inactive.
Screening CCOC(=O)C1CCCN(c2c(NCCN(CC)c3ccccc3)c(=O)c2=O)C1 (stereo unspecified) returned BoNT F protease inactive, BoNT A protease inactive, TcdB GH inh inactive, Bead autofluor inactive and Anthrax LF inh2 inactive.
`Cc1nc(Nc2ccc(O)cc2)c2c3c(sc2n1)CCCC3` gave BoNT F protease inactive, BoNT A protease inactive, TcdB GH inh inactive, Bead autofluor inactive and Anthrax LF inh2 inactive.
`COc1ccc(-c2nnc(SCCC(=O)O)n2C)cc1OC` gave BoNT F protease inactive, BoNT A protease inactive, Bead autofluor inactive and Anthrax LF inh2 inactive.
Cn1c(-c2sccc2OCc2ccccc2)n[nH]c1=S was read as BoNT F protease inactive, BoNT A protease inactive, Bead autofluor inactive and Anthrax LF inh2 inactive.
Screening Cc1ccc(NC(=O)CC2SC(=O)N(c3ccccc3)C2=O)cc1 (stereo unspecified) returned BoNT F protease inactive, BoNT A protease inactive, TcdB GH inh inactive, Bead autofluor inactive and Anthrax LF inh2 inactive.
N/C(=N\OC(=O)Cc1ccc(-c2ccccc2)cc1)c1cccnc1 was read as BoNT F protease inactive, BoNT A protease inactive, Bead autofluor inactive and Anthrax LF inh2 inactive.
For Cn1c(=O)c2c(nc(Sc3ncccn3)n2Cc2ccccc2Cl)n(C)c1=O the results were BoNT F protease inactive, BoNT A protease inactive, TcdB GH inh inactive, Bead autofluor 18229 and Anthrax LF inh2 inactive.
For CNC[C@@H]1Oc2ncc(-c3ccc(OC)cc3)cc2C(=O)N([C@H](C)CO)C[C@@H]1C the results were TcdB GH inh inactive.
`COC(=O)[C@H](CC(C)C)NC(=O)N1CCN(c2cccc(C(F)(F)F)c2)CC1` gave BoNT F protease inactive, BoNT A protease inactive, TcdB GH inh inactive, Bead autofluor 23638 and Anthrax LF inh2 inactive.
For COC(=O)C1=C(C)N=c2s/c(=C/c3ccoc3)c(=O)n2C1c1ccccc1 (stereo unspecified) the results were BoNT F protease inactive, BoNT A protease inactive, Bead autofluor 21630 and Anthrax LF inh2 inactive.
O=c1[nH]c(=O)n(Cc2ccc(F)cc2)c(O)c1C=NCCCn1ccnc1 was read as BoNT F protease inactive, BoNT A protease inactive, Bead autofluor 20628 and Anthrax LF inh2 inactive.
`C[C@H]1CN([C@@H](C)CO)C(=O)c2cc(C#CCN(C)C)cnc2O[C@@H]1CN(C)C(=O)NC1CCCCC1` gave TcdB GH inh inactive.
For COc1ccccc1NC(=O)c1csc(-n2nc(C)cc2C(F)(F)F)n1 the results were BoNT F protease inactive, BoNT A protease inconclusive, Bead autofluor 21807 and Anthrax LF inh2 inactive.
O=C1CNC[C@H]2[C@H](c3ccc(C#CC4CCCC4)cc3)[C@@H](CO)N12 was read as TcdB GH inh inactive.
Screening O=C(NCc1ccc2c(c1)OCO2)c1ccc(CN2CCOCC2)cc1 returned BoNT F protease inactive, BoNT A protease inactive, Bead autofluor 16861 and Anthrax LF inh2 inactive.
For CCOC(=O)C(Cc1c(F)cccc1F)(NC(C)=O)C(=O)OCC the results were BoNT F protease inactive, BoNT A protease inactive, Bead autofluor 21936 and Anthrax LF inh2 inactive.
